# Source: PubChem BioAssay AID1159580 (chemical genetic matrix, 2015)
# Out of some 5,500 compounds screened, about 2,000 (36%) were called active. Not shown: some 18% with an inconclusive outcome. Some of the results follow. Unmarked numbers belong to inactive results. No stated cut-off is given here; in the data, active means normalized growth mostly below about 0.91 (no sharp cut-off); inconclusive means no clear call, values can overlap the other calls; inactive means mostly above about 0.92.
# Experiment: chemical genetic growth profiling, strain panel (AID 1159580);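 further: tested at 20 µM; growth read once vehicle control cultures reached saturation at 30 °C; 1 = growth at the plate median or of vehicle wells; lower values mean less growth of the strain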
# Conditions: growth OD
# [1] = S. cerevisiae deletion strains, locus YAL013W, strain DEP1, active compounds read low
# [2] = S. cerevisiae deletion strains, locus YBR229C, strain ROT2, active compounds read low
# [3] = S. cerevisiae deletion strains, locus YDL101C, strain DUN1, active compounds read low
# [4] = S. cerevisiae deletion strains, locus YDR150W, strain NUM1, active compounds read low
# [5] = S. cerevisiae deletion strains, locus YEL061C, strain CIN8, active compounds read low
# [6] = S. cerevisiae deletion strains, locus YGR078C, strain PAC10, active compounds read low
# [7] = S. cerevisiae deletion strains, locus YHR030C, strain SLT2, active compounds read low
# [8] = S. cerevisiae deletion strains, locus YHR087W, strain rtc3, active compounds read low
# [9] = S. cerevisiae deletion strains, locus YJR043C, strain POL32, active compounds read low
# [10] = S. cerevisiae deletion strains, locus YJR075W, strain HOC1, active compounds read low
# [11] = S. cerevisiae deletion strains, locus YLR039C, strain RIC1, active compounds read low
# [12] = S. cerevisiae deletion strains, locus YLR058C, strain SHM2 (second series), active compounds read low
# [13] = S. cerevisiae deletion strains, locus YLR085C, strain ARP6, active compounds read low
# [14] = S. cerevisiae deletion strains, locus YLR262C, strain YPT6, active compounds read low
# [15] = S. cerevisiae deletion strains, locus YML094W, strain GIM5, active compounds read low
# [16] = S. cerevisiae deletion strains, locus YMR219W, strain ESC1, active compounds read low
# [17] = S. cerevisiae deletion strains, locus YMR263W, strain SAP30, active compounds read low
# [18] = S. cerevisiae deletion strains, locus YNL153C, strain GIM3, active compounds read low
# [19] = S. cerevisiae deletion strains, locus YNL298W, strain CLA4 (second series), active compounds read low
# [20] = S. cerevisiae deletion strains, locus YNL322C, strain KRE1, active compounds read low
# [21] = S. cerevisiae deletion strains, locus YNR030W, strain Alg12, active compounds read low
# [22] = S. cerevisiae deletion strains, locus YPL055C, strain LGE1, active compounds read low
# [23] = S. cerevisiae deletion strains, locus YPL241C, strain CIN2, active compounds read low
# [24] = S. cerevisiae deletion strains, locus YPR135W, strain CTF4, active compounds read low
# [25] = S. cerevisiae strains, strain wild type, active compounds read low
# [26] = S. cerevisiae deletion strains, locus YCL061C, strain MRC1, active compounds read low
# [27] = S. cerevisiae deletion strains, locus YJL187C, strain SWE1, active compounds read low
# [28] = S. cerevisiae deletion strains, locus YOL006C, strain TOP1, active compounds read low
structure (smiles),measurement,setting,value
Cc1ccc(Sc2nc(C)c([N+](=O)[O-])c(C)c2C#N)cc1,normalized growth,[1],0.969
same,normalized growth,[2],0.982
same,normalized growth,[3],0.997
same,normalized growth,[4],0.99
same,normalized growth,[5],0.934
same,normalized growth,[6],0.979
same,normalized growth,"S. cerevisiae deletion strains, locus YGR229C, strain SMI1, active compounds read low",0.978
same,normalized growth,[7],0.625 (active)
same,normalized growth,[8],0.975
same,normalized growth,[9],0.967
same,normalized growth,[10],0.952
same,normalized growth,"S. cerevisiae deletion strains, locus YKL190W, strain CNB1, active compounds read low",0.977
same,normalized growth,[11],0.664 (active)
same,normalized growth,[12],0.969
same,normalized growth,[13],0.883
same,normalized growth,[14],0.732 (active)
same,normalized growth,[15],1.01
same,normalized growth,[16],0.979
same,normalized growth,[17],0.97
same,normalized growth,"S. cerevisiae deletion strains, locus YMR307W, strain GAS1, active compounds read low",0.763
same,normalized growth,[18],0.994
same,normalized growth,[19],0.947
same,normalized growth,[20],0.974
same,normalized growth,[21],0.965
same,normalized growth,[22],0.963
same,normalized growth,[23],1.06
same,normalized growth,[24],0.828
same,normalized growth,[25],0.974
NC(=S)CS(=O)(=O)c1ccc(C(F)(F)F)cc1,normalized growth,[1],0.977
same,normalized growth,[2],1.01
same,normalized growth,[26],1.02
same,normalized growth,[3],1.03
same,normalized growth,[4],0.998
same,normalized growth,[5],1.03
same,normalized growth,[6],1.01
same,normalized growth,[7],1.03
same,normalized growth,[8],1.01
same,normalized growth,[27],1.02
same,normalized growth,[9],1.01
same,normalized growth,[10],1.02
same,normalized growth,[11],1.09
same,normalized growth,[12],1.02
same,normalized growth,[13],1.23 [resistant] (active)
same,normalized growth,[14],1.07
same,normalized growth,[15],1.01
same,normalized growth,[16],1.02
same,normalized growth,[17],1.04
same,normalized growth,"S. cerevisiae deletion strains, locus YNL128W, strain TEP1, active compounds read low",1.03
same,normalized growth,[18],1.02
same,normalized growth,[19],1.03
same,normalized growth,[20],1
same,normalized growth,[21],0.992
same,normalized growth,[28],1.23
same,normalized growth,[22],0.952
same,normalized growth,[23],1.09
same,normalized growth,[24],0.969
CC(=O)CS(=O)(=O)c1ccc(Cl)cc1,normalized growth,[1],1.02
same,normalized growth,[2],1.01
same,normalized growth,[26],1.01
same,normalized growth,[3],1.01
same,normalized growth,"S. cerevisiae deletion strains, locus YDL134C, strain PPH21, active compounds read low",1
same,normalized growth,[4],0.969
same,normalized growth,[5],1.02
same,normalized growth,[6],1
same,normalized growth,[7],1
same,normalized growth,[8],0.998
same,normalized growth,[27],0.995
same,normalized growth,[9],0.988
same,normalized growth,[10],0.995
same,normalized growth,[11],1.02
same,normalized growth,[12],1
same,normalized growth,[13],1.04
same,normalized growth,[14],1.03
same,normalized growth,[15],1.02
same,normalized growth,[16],1.01
same,normalized growth,[17],0.969
same,normalized growth,[18],0.995
same,normalized growth,[19],0.992
same,normalized growth,[20],1.01
same,normalized growth,[21],1
same,normalized growth,[28],1.01
same,normalized growth,[22],1
same,normalized growth,[23],1.02
same,normalized growth,[24],0.933
same,normalized growth,[25],1
